Data taken from PubChem BioAssay (NCATS).
Inconclusive results are not listed. Entries that show only a call come without a potency. Active and inactive are the calls of the source. The call rests on the fitted dose curve; in most records, active means well fitted inhibition curve with a large enough effect; inconclusive means small, poorly fitted or top-dose-only effect; inactive means flat fitted curve, though single readings scatter.

Molecular target: Ubiquitin carboxyl-terminal hydrolase 1 (Homo sapiens) (UniProt O94782)
Test: Inhibitors of USP1/UAF1: Pilot qHTS (AID 504865); further: nearly all actives have a fitted effect of over 35% in size
Settings: purified USP1/UAF1, Ub-rhodamine cleavage fluorescence; series mostly up to 114 µM
How it was run: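 Deubiquitinase activity followed as kinetic rhodamine fluorescence release from 150 nM Ub-Rho. 1 nM USP1/UAF1 with compound, after 15 min room-temperature preincubation, in HEPES pH 7.8 buffer containing TCEP, EDTA, BSA and Tween-20.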
Potency means the concentration at half of the fitted maximal effect.

Sequence of Ubiquitin carboxyl-terminal hydrolase 1 (Homo sapiens) (O94782 whole entry, looked up): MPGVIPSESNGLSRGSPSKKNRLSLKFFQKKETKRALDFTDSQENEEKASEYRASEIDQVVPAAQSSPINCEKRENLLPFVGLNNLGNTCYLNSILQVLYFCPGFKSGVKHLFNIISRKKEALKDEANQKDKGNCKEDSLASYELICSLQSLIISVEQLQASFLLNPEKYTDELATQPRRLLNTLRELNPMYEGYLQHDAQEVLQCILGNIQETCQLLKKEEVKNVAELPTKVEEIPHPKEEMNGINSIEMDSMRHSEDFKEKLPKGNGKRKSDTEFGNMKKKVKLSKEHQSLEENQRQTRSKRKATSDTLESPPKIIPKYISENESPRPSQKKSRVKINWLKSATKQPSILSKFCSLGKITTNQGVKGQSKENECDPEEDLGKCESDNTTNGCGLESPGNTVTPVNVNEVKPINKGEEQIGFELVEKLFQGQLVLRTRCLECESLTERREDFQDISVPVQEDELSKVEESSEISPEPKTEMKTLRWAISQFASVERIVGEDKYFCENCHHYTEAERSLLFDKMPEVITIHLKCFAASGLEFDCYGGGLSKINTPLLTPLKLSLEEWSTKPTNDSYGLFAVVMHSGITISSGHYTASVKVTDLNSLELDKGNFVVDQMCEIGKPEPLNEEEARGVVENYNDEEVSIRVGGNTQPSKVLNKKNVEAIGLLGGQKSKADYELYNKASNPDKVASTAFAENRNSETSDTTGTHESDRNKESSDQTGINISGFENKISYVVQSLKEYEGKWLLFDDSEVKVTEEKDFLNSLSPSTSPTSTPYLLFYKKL

Row | Compound | Potency
1 | CC[C@H]1OC(=O)[C@H](C)[C@@H](O[C@H]2C[C@@](C)(OC)[C@@H](O)[C@H](C)O2)C(C)[C@@H](O[C@@H]2O[C@H](C)C[C@H](N(C)C)[C@@H]2O)[C@](C)(OC)C[C@@H](C)C(=O)[C@H](C)[C@@H](O)[C@]1(C)O (some centres undefined) | inactive
2 | C[C@H](N)C(=O)N[C@@H](C)P(=O)(O)O | inactive
3 | NC(N)=NCC1COc2ccccc2O1 (centres undefined) | inactive
4 | CCN(CC)CCC(=O)N1c2ccccc2Sc2ccc(Cl)cc21 | inactive
5 | CCOC(=O)[C@@H](N)CS | inactive
6 | CC(C)(CO)[C@@H](O)C(=O)NCCC(=O)NCCSSCCNC(=O)CCNC(=O)[C@H](O)C(C)(C)CO | inactive
7 | O=C(O)[C@H]1CN(C/C=C/P(=O)(O)O)CCN1 | inactive
8 | CC(C)CCCC(C)NC(C)C (centres undefined) | inactive
9 | CC(=O)Nc1ccc(OC(C)=O)cc1 | inactive
10 | CCCCCCCCCCCCCCCCCC[N+](C)(C)CCC[Si](OC)(OC)OC | inactive
11 | CO[C@H]1C[C@@H]2CC[C@@H](C)[C@@](O)(O2)C(=O)C(=O)N2CCCC[C@H]2C(=O)O[C@H]([C@H](C)C[C@@H]2CC[C@@H](OC(=O)C(C)(CO)CO)[C@H](OC)C2)CC(=O)[C@H](C)/C=C(\C)[C@@H](O)[C@@H](OC)C(=O)[C@H](C)C[C@H](C)/C=C/C=C/C=C/1C | inactive
12 | COc1ccccc1N1CCN(CCCC(=O)c2ccc(F)cc2)CC1 | inactive
13 | CCOC(=O)Cc1ccc(-c2ccccc2)cc1 | inactive
14 | O=C(O)/C=C/C(=O)Nc1ccc(S(=O)(=O)Nc2nccs2)cc1 | inactive
15 | Cc1cccc(C)c1NC(=O)NC1=CCCN1C | inactive
16 | CC(C)CCC[C@@H](C)[C@H]1CC[C@H]2[C@@H]3CC[C@@H]4C[C@H](O)CC[C@]4(C)[C@H]3CC[C@]12C | inactive
17 | Nc1nc(=O)n([C@@H]2CS[C@H](CO)O2)cc1F | inactive
18 | CCN(CC)CCOC(=O)c1cccnc1 | inactive
19 | N#Cc1ccc2c(c1)N(CCCN1CCC(O)CC1)c1ccccc1S2 | inactive
20 | c1ccc(-n2cnnn2)cc1 | inactive

Row | Compound | Potency
21 | OC/C=C/c1ccccc1 | inactive
22 | NCC[C@H](O)C(=O)N[C@@H]1C[C@H](N)[C@@H](O[C@H]2O[C@H](CN)[C@@H](O)[C@H](O)[C@H]2O)[C@H](O)[C@H]1O[C@H]1O[C@H](CO)[C@@H](O)[C@H](N)[C@H]1O | inactive
23 | COc1ccc(/C=N/NC(=O)c2ccncc2)c(C(=O)O)c1OC | inactive
24 | COc1cc(C)c(/C=C/C(C)=C/C=C/C(C)=C/C(=O)O)c(C)c1C | 50.1 µM (active)
25 | CC(CN(C)C)CN1c2ccccc2Sc2ccc(C(F)(F)F)cc21 (centres undefined) | inactive
26 | Cc1cc(C(=O)NCCc2ccc(S(=O)(=O)NC(=O)NN3CCCCCC3)cc2)no1 | inactive
27 | O=C(NNCNNC(=O)c1ccncc1)c1ccncc1 | inactive
28 | CC(=O)Nc1c(I)c(C(=O)O)c(I)c(N(C)C(C)=O)c1I | inactive
29 | C[N+]1(C)[C@@H]2CC(OC(=O)C(O)(c3cccs3)c3cccs3)C[C@H]1[C@@H]1O[C@@H]12 (some centres undefined) | inactive
30 | CCN(CC)CCC(=O)N1c2ccccc2Sc2ccc(C(F)(F)F)cc21 | inactive
31 | [O]=[Bi][O][Bi]=[O] | inactive
32 | Cc1ncc(C[n+]2csc(CCOP(=O)(O)OP(=O)(O)O)c2C)c(N)n1 | inactive
33 | CC(C)c1nc(N(C)S(C)(=O)=O)nc(-c2ccc(F)cc2)c1/C=C/C(O)CC(O)CC(=O)O (centres undefined) | inactive
34 | CC(C)C1=CC2=CC[C@@H]3[C@](C)(CCC[C@@]3(C)C(=O)O)[C@H]2CC1 | inactive
35 | Cn1cc(NC(=O)c2cc(NC(=O)c3cc(NC=O)cn3C)cn2C)cc1C(=O)NCCC(=N)N | inactive
36 | O=C(O)C1=C(CSc2nnnn2CS(=O)(=O)O)CS[C@@H]2[C@H](NC(=O)[C@H](O)c3ccccc3)C(=O)N12 | inactive
37 | C[C@H](O)CN(C)C | inactive
38 | O=C(O)CCCC/C=C(\c1ccccc1)c1cccnc1 | inactive
39 | CC/C=C\C/C=C\C/C=C\C/C=C\C/C=C\C/C=C\CCC(=O)O | 50.1 µM (active)
